Source: PubChem BioAssay AID760 (NMMLSC, 2007)
Hit rate of the full screen: of about 190,000 compounds, about 360 (0.19%) were called active. About 2% were inconclusive and are not listed. The full list was thinned out, with actives kept by preference. Values without a mark were called inactive.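 How the source made its calls: active means GTP binding activity at least 20 points away from 100%, either lowered or raised; inconclusive means signal likely due to the compound's own green fluorescence; inactive means the rest.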

These molecules were tested against Ras-related protein Rab-2A (Canis lupus familiaris) (UniProt P61105) (assay: modulators of GTP binding to Rab2A wildtype, primary screen, biochemical, dog, bead-based flow cytometry, multiplex (AID 760;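 further: 0% = beads with excess unlabeled GTP and 100% = no-compound control corrected for plate trend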)). Details: GST-Rab2 wt beads, Bodipy-GTP binding, at 10 µM.

| Compound | GTP binding activity |
| --- | --- |
| CCCOCC(O)CC(CC)C(=O)NNC(=S)Nc1ccccc1 (stereo unspecified) | 100% |
| CCN1CCN(C(=O)CCN2C(=O)c3ccccc3C2=O)CC1 | 98% |
| Cc1cc(C)n(-c2ccc3nncn3n2)n1 | 102% |
| C=CCN1C(=O)C(O)(CC(=O)c2ccccn2)c2ccccc21 (stereo unspecified) | 107% |
| CSc1nsc(SC)c1NC(=O)OC1CCCCC1 | 31% (active) |
| CSc1ccc(CNCCN2CCOCC2)cc1 | 96% |
| COc1cc(/C=N/Nc2ccc(C)cc2)cc(Br)c1O | 94% |
| COc1ccc(OC)c(-c2csc(NC(=O)C3=NNC(=O)CC3)n2)c1 | 96% |
| O=C(CCn1c(=O)[nH]c2ccccc2c1=O)NCCCN1CCN(c2cccc(Cl)c2)CC1 | 101% |
| O=C(O)/C=C/c1cn(Cc2ccccc2)nc1-c1cccs1 | 127% [activator] (active) |
| CN(CCC1CCOCC1)Cc1cn[nH]c1-c1ccc(-c2ccccc2)cc1 | 96% |
| COc1ccc(S(=O)(=O)N2CCOCC2)cc1NC(=O)CSc1ncnc2ccccc12 | 93% |
| Nc1c(C(=O)O)cnn1-c1ccccc1 | 96% |
| Cc1nnsc1C(=O)Nc1cccc(Cl)c1C | 95% |
| Cc1cc(C(=O)N/N=C/c2ccccc2[N+](=O)[O-])c(C)o1 | 95% |
| O=C(Nc1ccc(F)c([N+](=O)[O-])c1)C1CC(=O)N(Cc2ccccc2)C1 (stereo unspecified) | 92% |
| Cc1noc(C)c1S(=O)(=O)Nc1ccc(C(=O)N2CCN(c3ccc(F)cc3)CC2)cc1 | 96% |
| CN(C)CCOCCOc1ccc(Cl)c2ccccc12 | 106% |
| O=C(O)CCc1nc2cc(Cl)ccc2n(Cc2ccccc2)c1=O | 98% |
| O=C(N/C(=C\c1ccc(F)cc1)C(=O)N1CCCCCC1)c1ccccc1 | 98% |
| COc1ccc(C/C(N)=N/OC(=O)c2ccco2)cc1OC | 101% |
| O=C(NCC1CCCO1)C1CCN(C2CCN(C(=O)C3CCCCC3)CC2)CC1 (stereo unspecified) | 98% |
| COc1ccc(/C=C/C2=CC(C)(C)NC(=S)N2)c(OC)c1 | 96% |
| CCN(c1ccccc1)S(=O)(=O)c1ccc2[nH]c(=O)[nH]c2c1 | 99% |
| COCCNc1nc2nonc2nc1N(C)Cc1ccc(C)cc1 | 95% |
| O=C(/C=C/c1ccc(N2CCOCC2)cc1)c1ccccc1 | 97% |

| Compound | GTP binding activity |
| --- | --- |
| COc1ccc(/C=N/Nc2ncnc3sc4c(c23)CCCC4)cc1O | 71% (active) |
| N#C/C(C(=S)Nc1ccccc1)=C1/NN=C(N2CCOCC2)N1c1ccccc1 | 90% |
| Cc1ccc2cc(CN(c3ccc(C)c(C)c3)S(C)(=O)=O)c(=O)[nH]c2c1 | 98% |
| Cc1ccc(NC(=O)c2ccccn2)cc1S(=O)(=O)N1CCOCC1 | 99% |
| Cc1cc(C2=NNC(=Nc3ccc(S(=O)(=O)N4CCOCC4)cc3)SC2)c(C)n1CC1CCCO1 (stereo unspecified) | 101% |
| Cc1cc(OCC(=O)NC2CCN(C)CC2)ccc1[N+](=O)[O-] | 98% |
| CCC(O)C1CCN(Cc2cn(-c3ccc(OC)cc3)nc2-c2cccc(F)c2)CC1 (stereo unspecified) | 102% |
| O=C(Nc1cccnc1)c1ccc(Cl)cc1[N+](=O)[O-] | 103% |
| CCOC(=O)c1ccc(NC(=O)C2CC(=O)Nc3nc4ccccc4n32)cc1 (stereo unspecified) | 94% |
| CC(C)NC(=O)/C(C#N)=C\c1ccc(N(C)C)c(Br)c1 | 94% |
| O=C(NNC(=S)NC(=O)c1cn(-c2ccccc2)nc1-c1ccccc1)c1ccncc1 | 90% |
| COC(=O)c1cc(NC(=O)c2cccnc2)ccc1N1CCOCC1 | 96% |
| CC(NC(=O)C(=O)N/N=C/c1ccc(Cl)cc1)c1ccccc1 (stereo unspecified) | 98% |
| Cn1c(N)cc(-c2ccc(F)cc2)c(C#N)c1=O | 97% |
| CC(C)CCC(C)NC(=O)c1ccc2nccnc2c1 (stereo unspecified) | 97% |
| COc1ccc(/C=N/NC(=O)c2ccncc2)cc1CN1CCCc2ccccc21 | 95% |
| CN(C)CC(C)(C)CNC(=O)c1cc(Br)cc(Br)c1O | 95% |
| O=C(COc1cccc2ccccc12)Nc1cc(S(=O)(=O)N2CCOCC2)ccc1N1CCOCC1 | 98% |
| COc1cccc(CNC(=O)Cc2csc(Nc3nc(=S)[nH]c4ccccc34)n2)c1 | 93% |
| Cc1nn(CC(=O)Nc2ccc(C#N)cc2)c(C)c1[N+](=O)[O-] | 99% |
| Cc1ccc(N(C(=O)Cc2cccs2)C2C=CS(=O)(=O)C2)cc1Cl (stereo unspecified) | 100% |
| NC(=O)COC(=O)c1sc2cc(F)ccc2c1Cl | 94% |
| CN(C)c1nc(-c2cccnc2)nc(-c2ccc(Cl)cc2)c1C#N | 98% |
| Cc1nc(N2CCCCC2)sc1C=O | 105% |
| C/C(=N\Nc1ncc(Cl)cc1Cl)c1cccs1 | 98% |
| O=C(CCC(=O)N1CCCC1)Nc1ccc([N+](=O)[O-])cc1 | 101% |

| Compound | GTP binding activity |
| --- | --- |
| CCN(C(=O)COC(=O)c1cc(S(=O)(=O)N2CCc3ccccc32)ccc1OC)C1CCS(=O)(=O)C1 (stereo unspecified) | 96% |
| Cc1ccc(NC(=O)Nc2cccc(C(F)(F)F)c2)nc1 | 103% |
| CN1C(=O)/C(=C\c2ccc(-c3ccccc3)o2)SC1=S | 88% |
| O=C(Nc1ccc(F)cc1)C1CCN(C(=O)c2ccc([N+](=O)[O-])cc2)CC1 | 97% |
| COc1ccc(-n2c(C)nn(CC3CC3)c2=O)cc1 | 100% |
| CC1(C)CC(=O)c2ccc(O)cc2O1 | 97% |
| O=C(Nc1ccc2oc(-c3ccccc3F)nc2c1)c1ccco1 | 96% |
| O=c1c(-c2ccccc2)cnc2n1CCS2 | 96% |
| Cc1ccnc2nc(C(=O)OCC(=O)N(CC(C)C)CC(C)C)nn12 | 97% |
| COc1ncnc2sc3c(c12)CCCC3 | 102% |
| O=C(OCC1O[C@@H](OC(=O)c2cc(O)c(O)c(O)c2)[C@@H](OC(=O)c2cc(O)c(O)c(O)c2)[C@@H](OC(=O)c2cc(O)c(O)c(O)c2)[C@@H]1OC(=O)c1cc(O)c(O)c(O)c1)c1cc(O)c(O)c(O)c1 (stereo partly specified) | 79% (active) |
| O=C(Cn1nnc2ccccc2c1=O)NCc1ccc(Cl)cc1 | 100% |
| O=C(Nc1nnc(C2CC2)s1)C1=NN(C2CCS(=O)(=O)C2)C(=O)CC1 (stereo unspecified) | 96% |
| CCOC(=O)C1=C(CN2CCCCCC2)NC(=O)NC1c1cccc([N+](=O)[O-])c1 (stereo unspecified) | 97% |
| COc1ccc(CN2CCC(c3nc4ccc(Cl)cc4[nH]3)CC2)cc1 | 96% |
| COc1ccc(S(=O)(=O)NCC2CCCN(C(=O)c3occc3C)C2)cc1 (stereo unspecified) | 97% |
| COc1ccc(CC(=O)NCc2nnc(SCC(=O)Nc3ncc(C)s3)n2C)cc1 | 98% |
| CCC1(CC)NC(=O)N(Cc2nc3ccccc3s2)C1=O | 98% |
| CCc1nnc(NC(=O)CSc2nnnn2-c2cccc(C(C)=O)c2)s1 | 97% |
| COc1ccc(CCNC(=O)CCn2c(=O)c3ccccc3n(CC(=O)NCC3CCCO3)c2=O)cc1OC (stereo unspecified) | 96% |
| CCCC(=O)OCC(=O)Nc1cc(Cl)ccc1[N+](=O)[O-] | 92% |
| COc1cccc2c1OCC(CN1CCN(C3CCCCC3)C(CCO)C1)=C2 (stereo unspecified) | 100% |
| Fc1ccccc1Cc1ccc(Cl)nn1 | 96% |
| Cc1ccc(S(=O)(=O)N2CCOCC2)cc1NC(=O)CSc1nnc(N)s1 | 98% |
| CC1(C)CN(c2ccc(-c3ccnc4ncnn34)cc2)C1=O | 99% |
| NS(=O)(=O)c1ccc(NC(=O)COC(=O)c2ccco2)cc1 | 97% |

| Compound | GTP binding activity |
| --- | --- |
| O=C(CC1SC(=Nc2ccccc2F)N(CCN2CCOCC2)C1=O)Nc1ccc(F)cc1F (stereo unspecified) | 97% |
| O=C1c2cccc3c([N+](=O)[O-])ccc(c23)C(=O)N1CC1CCCO1 (stereo unspecified) | 95% |
| Cn1nc(-c2ccccc2)c(CO)c1Sc1ccccc1 | 93% |
| COC(=O)c1ccc(CN2CCN(CCCc3ccccc3)C(CCO)C2)cc1 (stereo unspecified) | 97% |
| COC(=O)c1sc2[nH]c(=S)n(N)c(=O)c2c1C | 100% |
| COc1ccc(/C=N/NC(=O)C(C)N(c2ccc(OC)cc2)S(C)(=O)=O)cc1 (stereo unspecified) | 96% |
| Cc1cccc(NC(=O)CSc2nc3[nH]ncc3c(=O)[nH]2)c1 | 94% |
| Cc1cccc(CN2CCN(Cc3cnn(-c4ccccc4F)c3)CC2CCO)n1 (stereo unspecified) | 99% |
| COc1ccc(NC(=O)c2c(SC)nsc2SC)cc1 | 100% |
| Cc1cc(NC(=O)CSc2nc3c(cc2C#N)CCCCC3)no1 | 94% |
| Cc1ccc(CSc2nc3[nH]ncc3c(=O)[nH]2)cc1 | 79% (active) |
| CC1COc2ccccc2N1C(=O)c1cccnc1Cl (stereo unspecified) | 99% |
| COc1ccc(N(CC(=O)NC2CCCC2)C(=O)CS(=O)CC(=O)Nc2ccc3c(c2)OCO3)cc1 (stereo unspecified) | 95% |
| Cc1ccc(NC(=S)NC(=O)c2ccc(-c3ccccc3)cc2)c(C)c1 | 97% |
| CCCSc1nc2[nH]ncc2c(=O)[nH]1 | 99% |
| CCOC(=O)c1ccc(N/C(=N/S(=O)(=O)c2ccccc2)c2ccccc2)cc1 | 95% |
| CCOC(=O)C1(Cc2ccccc2C(F)(F)F)CCN(C(=O)c2cc(C)n(C)n2)CC1 | 98% |
| Cc1ccc(CN2CCC(N3CCC(C(=O)NCC4CCCO4)CC3)CC2)o1 (stereo unspecified) | 97% |
| O=C(NNC(=O)c1ccccc1[N+](=O)[O-])Nc1ccccc1C(F)(F)F | 101% |
| CSc1ncccc1C(=O)NC1CCCCCC1 | 99% |
| O=C(CCc1ccccc1)NCCc1cccs1 | 100% |
| CCOC(=O)c1ccc(Nc2cc(C)nc3nc(C)nn23)cc1 | 98% |
| Cn1nnnc1SCC(=O)Nc1nc2ccccc2s1 | 97% |
